# Screening results from PubChem.
# MEKK2wt PB1 HTS – modulators of MEK5 binding to wildtype MEKK2, primary screen, biochemical, multiplex bead flow cytometry, Alexa488-MEK5 | Mitogen-activated protein kinase kinase kinase 2 (Homo sapiens), Q9Y2U5 | Alexa488-MEK5 binding to MEKK2 WT; actives lie on both sides | binding response (% of control), % at 10 µM | actives 1.1% (n = 290,000) | AID 1531, 2009; in the data active = binding response below about 67% or above about 130%
# SUMO Mot1 rescue – yeast Mot1-301 growth rescue at high temperature, primary screen, SUMOylation pathway inhibitor project, S. cerevisiae, ATP luminescence, 38.5C | S. cerevisiae Mot1-301 growth rescue; percent above DMSO median, 100 means doubled | growth rescue, % at 18.8 µM | actives 1% (n = 320,000);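 active = every valid replicate shows activation above 250% relative to neutral control wells; inactive = the rest, any valid replicate at or below 250%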;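 note: OY570 slx delta 5 strain wells were the positive control but not used for scaling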
# CHT allo act – CHT positive allosteric modulators, primary screen, cell-based, membrane potential dye, choline EC20; High affinity choline transporter 1 (Homo sapiens), Q9GZV3; B-score at 10 µM; actives 0.49% (n = 310,000); CHT-expressing cells; stronger effect = higher value; LV-AA mutant CHT in HEK293 cells;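 active = initial fluorescence not abnormally high and integrated response B-score, plate-corrected, over 3 SD above library mean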
# Target sequence (Q9GZV3 whole entry, looked up): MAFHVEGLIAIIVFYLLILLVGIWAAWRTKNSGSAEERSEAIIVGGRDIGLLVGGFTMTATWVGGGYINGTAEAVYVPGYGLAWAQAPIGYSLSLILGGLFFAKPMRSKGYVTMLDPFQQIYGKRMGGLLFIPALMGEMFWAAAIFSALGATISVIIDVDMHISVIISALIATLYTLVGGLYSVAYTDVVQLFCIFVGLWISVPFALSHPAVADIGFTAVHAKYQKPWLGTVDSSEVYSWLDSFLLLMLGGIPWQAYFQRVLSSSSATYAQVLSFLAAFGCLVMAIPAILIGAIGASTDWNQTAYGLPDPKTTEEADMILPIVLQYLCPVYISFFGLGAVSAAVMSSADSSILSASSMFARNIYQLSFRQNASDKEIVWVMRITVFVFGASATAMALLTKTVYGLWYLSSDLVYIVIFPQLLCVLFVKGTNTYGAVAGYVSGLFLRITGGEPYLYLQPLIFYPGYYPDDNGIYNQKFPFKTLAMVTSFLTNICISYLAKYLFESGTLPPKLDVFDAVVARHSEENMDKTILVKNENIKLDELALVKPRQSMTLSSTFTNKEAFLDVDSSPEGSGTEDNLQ
# CHT block – inhibitors of human choline transporter CHT. High affinity choline transporter 1 (Homo sapiens), Q9GZV3. CHT-expressing cells, membrane potential dye, choline response; stronger effect = lower value. B-score at 10 µM. actives 0.86% (n = 310,000). AID 488975, 2010;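 active = B-score over 3 SD under the library average, and starting fluorescence ratio not unusually high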;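 note: choline stimulus applied at its EC90 after an EC20 pre-addition; B-score computed on integrated fluorescence ratio after choline addition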
# MEKK3 PB1 HTS – modulators of MEKK3-MEK5 PB1 binding, primary screen, biochemical, wildtype MEKK3, multiplex bead flow cytometry, Alexa488-MEK5; bead-based flow cytometry, Alexa488-MEK5 binding to MEKK3; actives lie on both sides; 0 = blocked by unlabeled MEK5, 100 = vehicle; binding response (% of control), % at 10 µM; AID 1529, 2009; actives 1.4% (n = 290,000);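 active = binding response more than 3 SD above or below the average of its plate-row segment, actives on both sides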;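 note: Alexa488 bead fluorescence after subtracting the streptavidin-only scavenger bead signal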
# MEKK2mut PB1 HTS – MEK5 binding signal on mutant MEKK2 PB1, primary screen, biochemical, multiplex bead flow cytometry, Alexa488-MEK5 | Alexa488-MEK5 binding to MEKK2 mutant | percent response, % at 10 µM | actives 0.35% (n = 290,000); in the data active = percent response above about 24%, passing the limit was not always enough
# MEKK2wt confirm – modulators of MEK5 binding to wildtype MEKK2, confirmation, biochemical, single concentration, multiplex bead flow cytometry | shares compounds with MEKK3 PB1 HTS | binding response (% of control), % at 10 µM | Alexa488-MEK5 binding to MEKK2 WT; actives lie on both sides | actives 2.4% (n = 5,900) | AID 1892, 2009; in the data active = binding response below about 16% or above about 210%; inactive = in between
# MEKK2mut-MEK5 – mutant MEKK2 PB1-MEK5 binding signal retest – biochemical, single concentration, multiplex bead flow cytometry, confirmation; shares compounds with MEKK3 PB1 HTS; Alexa488-MEK5 binding to MEKK2 mutant; percent response, % at 10 µM; actives 2% (n = 5,900); AID 1893, 2009; in the data active = percent response mostly above about 71%, no sharp cut-off; inactive = mostly below about 38%;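 note: higher means compound restores mutant binding toward wildtype level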
# MEKK3 confirm – MEKK3 wild-type PB1 binding to MEK5, inhibitors, confirmation, biochemical, bead multiplex flow cytometry, single concentration, wildtype; actives 1.8% (n = 5,900); shares compounds with MEKK3 PB1 HTS; Alexa488-MEK5 binding to MEKK3; stronger effect = lower value; binding response (% of control), % at 10 µM;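 active = binding response below 72% of control, or above a set upper limit, though filed actives all read lower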;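 note: 100% = DMSO only wells and 0% = binding blocked by excess unlabeled MEK5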
# * marks the source's active call; other numbers are inactive results; i = inactive; / = no result shown; [ ] = remark or other dose. Rows were chosen to be rich in hits. Some 4.1% of all compounds tested hit in one or more screens of this group.
SMILES,MEKK2wt PB1 HTS,SUMO Mot1 rescue,CHT allo act,CHT block,MEKK3 PB1 HTS,MEKK2mut PB1 HTS,MEKK2wt confirm,MEKK2mut-MEK5,MEKK3 confirm
CCOc1cc(CNCCc2ccc(S(N)(=O)=O)cc2)ccc1OCc1ccc(Cl)cc1,214*,-17,i,i,110,46*,183,37,105
Cc1ccc(N=C(NO)c2nonc2N)c(C)c1,89,89,i,i,88,-5,/,/,/
C#CCOCCOCCOCCNc1nc(N2CCN(C(=O)[C@H]([C@@H](C)CC)n3cc(CCCN=C(N)N)nn3)CC2)nc(N2CCN(C(=O)[C@H]([C@@H](C)CC)n3cc(CCCN=C(N)N)nn3)CC2)n1,164*,/,/,/,110,18,175,40,102
Cn1c(=O)[nH]c(=O)c2[nH]c(CN3CCN(Cc4ccccc4)CC3)nc21,103,-8,i,i,102,7,/,/,/
CC(C)CC(=O)Nc1ccc(C(=O)Cn2c(=O)oc3ccccc32)cc1,99,-16,i,i,102,5,/,/,/
Cc1[nH]c2ccccc2c1C(=O)CN1CCCCC1CCO (centres undefined),63,9,i,i,44*[inhibitor],-24,114,7,105
Cc1ccc2nc(/C(C#N)=C\c3ccc([N+](=O)[O-])o3)[nH]c2c1,77,72,i,i,70*[inhibitor],-10,96,-3,98
CNc1nnc(SCC(=O)N2c3ccccc3NC(=O)CC2C)s1 (centres undefined),/,8,/,/,/,/,/,/,/
O=C(Cn1cnc2ccccc2c1=O)Nc1nnc(SCc2ccc(Cl)cc2)s1,32*[inhibitor],-2,i,i,35*[inhibitor],-12,107,7,107
Cc1ccc(-c2cc3ccccc3nc2N2CCOCC2)cc1,85,-1,i,i,75*[inhibitor],-9,106,3,109
CCC[C@@H](CN[C@@H](CNC)[C@H](C)CC)NCC1CCC(C(C)(C)C)CC1 (some centres undefined),148*,-28,i,i,103,5,134,35,109
COc1ccc(NC(=O)CCC(=O)c2cccs2)c(OC)c1,103,41,i,i,101,-1,/,/,/
Cc1c(NC(=O)c2ccc3c(c2)OCO3)cccc1-c1nc2ccccc2o1,113,86,i,i,131*,4,108,13,111
NC(=O)COC(=O)c1oc2ccccc2c1CSc1ccc(Cl)cc1,114,-1,i,i,157*,1,104,1,102
COc1ccc(-n2sc3c(c2=S)-c2cc(OC)ccc2NC3(C)C)cc1,112,6,i,i,108,8,/,/,/
CN(CC(=O)OCC(=O)NCc1ccccc1)S(=O)(=O)c1ccc(Cl)cc1,104,-3,i,i,126,0,/,/,/
O=C(NCc1ccccc1)C(=O)NCC1OCCN1C(=O)c1cccs1 (centres undefined),103,12,i,i,132*,0,99,0,102
O=C(NCc1ccc(N2CCCC2=O)cc1)Nc1cccc2ccccc12,-1.0*[inhibitor],-16,i,i,1.0*[inhibitor],-9,101,1,103
CC(C)CCn1c(Br)nc2c1c(=O)n(CC(N)=O)c(=O)n2C,2.0*[inhibitor],-8,i,i,2.0*[inhibitor],-15,99,-3,99
